Whole data set: some 16,000 sequences, median “rpm ratio (pull-down/input)” near 0.94, cut for the highest 2% near 1.7. What follows is part of a selection rich in the highest values, with near analogues and random picks from the rest.
Biological target: T1, MBP-FoxP1dN (Mus musculus, UniProt P58462 326-579)
T1 sequence: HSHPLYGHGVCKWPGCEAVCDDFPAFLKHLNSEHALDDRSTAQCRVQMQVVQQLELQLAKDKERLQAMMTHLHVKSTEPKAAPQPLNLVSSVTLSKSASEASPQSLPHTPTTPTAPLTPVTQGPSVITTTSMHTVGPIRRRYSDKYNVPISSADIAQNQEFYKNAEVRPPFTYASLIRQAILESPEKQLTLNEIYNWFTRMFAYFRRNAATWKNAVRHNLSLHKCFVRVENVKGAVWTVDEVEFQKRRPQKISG
Assay: PD-seq (MBP pull-down with sequencing); 20 mM Tris-HCl pH 7.5, 100 mM NaCl, 1.5 mM MgCl2, 0.4 uM protein, 0.1 uM dsDNA library, 30 min, room temperature, amylose pull-down; high values mean tight binding
Details: protein: recombinant; tags: His6-MBP; chain copies: 2; dsDNA, one strand shown
How it was run: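 A fragment of mouse FoxP3 or FoxP1 without its N-terminus, carrying a His6-MBP tag and produced in E. coli, was combined at 0.4 µM with a 0.1 µM degenerate double-stranded DNA library filled in with Klenow. The mixture sat for 30 min at room temperature in Tris pH 7.5 buffer containing NaCl and MgCl2. Protein–DNA complexes were captured on amylose resin, washed three times, and the DNA was freed with proteinase K, barcoded by PCR and sequenced on Illumina. Binding is expressed as reads-per-million enrichment of pull-down over input, with replicates pooled.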

Going from “GATGATTGTTCTCCCAGCTGATGAATTGTCGCTGTCGAGTAAACAAATTTTCCTAATCTTTCTGTTCAAGCGCCATCTAC” to “GATGATTGTTCTCCCAGCTGATGAATTCTGGACATCGAGTAAACAAATTTTCCTAATCTTTCTGTTCAAGCGCCATCTAC”, the binding signal falls from 1.02 RPM ratio (pull-down/input) to 0.937 RPM ratio (pull-down/input).

Going from “GATGATTGTTCTCCCAGCTGATGAATTACCAGGTTCGAGTAAACAAATTTTCCTAATCTTTCTGTTCAAGCGCCATCTAC” to “GATGATTGTTCTCCCAGCTGATGAATTATGGTTTTCGAGTAAACAAATTTTCCTAATCTTTCTGTTCAAGCGCCATCTAC”, the binding signal rises from 0.873 RPM ratio (pull-down/input) to 1.24 RPM ratio (pull-down/input).

First: GATGATTGTTCTCCCAGCTGATGAATTTTTCATCTCGAGTAAACAAATTTTCCTAATCTTTCTGTTCAAGCGCCATCTAC
Second: GATGATTGTTCTCCCAGCTGATGAATTCATTCGGTCGAGTAAACAAATTTTCCTAATCTTTCTGTTCAAGCGCCATCTAC
The binding signal of the first is higher: 0.937 RPM ratio (pull-down/input) for the first, 0.807 RPM ratio (pull-down/input) for the second.

Compared with “GATGATTGTTCTCCCAGCTGATGAATTATCTAAATCGAGTAAACAAATTTTCCTAATCTTTCTGTTCAAGCGCCATCTAC”, “GATGATTGTTCTCCCAGCTGATGAATTATTGTGATCGAGTAAACAAATTTTCCTAATCTTTCTGTTCAAGCGCCATCTAC” is higher in binding signal: 1.18 RPM ratio (pull-down/input) for the first, 1.76 RPM ratio (pull-down/input) for the second.

First: GATGATTGTTCTCCCAGCTGATGAATTGTGATTATCGAGTAAACAAATTTTCCTAATCTTTCTGTTCAAGCGCCATCTAC
Second: GATGATTGTTCTCCCAGCTGATGAATTATTCTGATCGAGTAAACAAATTTTCCTAATCTTTCTGTTCAAGCGCCATCTAC
The binding signal of the first is higher: 1.74 RPM ratio (pull-down/input) for the first, 0.97 RPM ratio (pull-down/input) for the second.

First: GATGATTGTTCTCCCAGCTGATGAATTATTATGATCGAGTAAACAAATTTTCCTAATCTTTCTGTTCAAGCGCCATCTAC
Second: GATGATTGTTCTCCCAGCTGATGAATTATCTGAATCGAGTAAACAAATTTTCCTAATCTTTCTGTTCAAGCGCCATCTAC
The binding signal of the first is higher: 1.41 RPM ratio (pull-down/input) for the first, 0.99 RPM ratio (pull-down/input) for the second.

First: GATGATTGTTCTCCCAGCTGATGAATTATGACAATCGAGTAAACAAATTTTCCTAATCTTTCTGTTCAAGCGCCATCTAC
Second: GATGATTGTTCTCCCAGCTGATGAATTAACATAATCGAGTAAACAAATTTTCCTAATCTTTCTGTTCAAGCGCCATCTAC
The binding signal of the first is lower: 1.38 RPM ratio (pull-down/input) for the first, 1.45 RPM ratio (pull-down/input) for the second.

First: GATGATTGTTCTCCCAGCTGATGAATTAACAACATCGAGTAAACAAATTTTCCTAATCTTTCTGTTCAAGCGCCATCTAC
Second: GATGATTGTTCTCCCAGCTGATGAATTAACATCATCGAGTAAACAAATTTTCCTAATCTTTCTGTTCAAGCGCCATCTAC
The binding signal of the first is higher: 2.17 RPM ratio (pull-down/input) for the first, 1.31 RPM ratio (pull-down/input) for the second.

Going from “GATGATTGTTCTCCCAGCTGATGAATTAATAACATCGAGTAAACAAATTTTCCTAATCTTTCTGTTCAAGCGCCATCTAC” to “GATGATTGTTCTCCCAGCTGATGAATTAAATAAATCGAGTAAACAAATTTTCCTAATCTTTCTGTTCAAGCGCCATCTAC”, the binding signal falls from 2.02 RPM ratio (pull-down/input) to 1.49 RPM ratio (pull-down/input).

Going from “GATGATTGTTCTCCCAGCTGATGAATTATTAACATCGAGTAAACAAATTTTCCTAATCTTTCTGTTCAAGCGCCATCTAC” to “GATGATTGTTCTCCCAGCTGATGAATTTTACGTTTCGAGTAAACAAATTTTCCTAATCTTTCTGTTCAAGCGCCATCTAC”, the binding signal falls from 1.32 RPM ratio (pull-down/input) to 0.852 RPM ratio (pull-down/input).

First: GATGATTGTTCTCCCAGCTGATGAATTGCCTAGTTCGAGTAAACAAATTTTCCTAATCTTTCTGTTCAAGCGCCATCTAC
Second: GATGATTGTTCTCCCAGCTGATGAATTAACACGCTCGAGTAAACAAATTTTCCTAATCTTTCTGTTCAAGCGCCATCTAC
The binding signal of the first is lower: 0.959 RPM ratio (pull-down/input) for the first, 1.02 RPM ratio (pull-down/input) for the second.

First: GATGATTGTTCTCCCAGCTGATGAATTGGTGTCGTCGAGTAAACAAATTTTCCTAATCTTTCTGTTCAAGCGCCATCTAC
Second: GATGATTGTTCTCCCAGCTGATGAATTGTTGGTGTCGAGTAAACAAATTTTCCTAATCTTTCTGTTCAAGCGCCATCTAC
The binding signal of the first is lower: 1.04 RPM ratio (pull-down/input) for the first, 1.8 RPM ratio (pull-down/input) for the second.

First: GATGATTGTTCTCCCAGCTGATGAATTTTTGGTGTCGAGTAAACAAATTTTCCTAATCTTTCTGTTCAAGCGCCATCTAC
Second: GATGATTGTTCTCCCAGCTGATGAATTGGTGTTGTCGAGTAAACAAATTTTCCTAATCTTTCTGTTCAAGCGCCATCTAC
The binding signal of the first is lower: 0.926 RPM ratio (pull-down/input) for the first, 2.78 RPM ratio (pull-down/input) for the second.

Going from “GATGATTGTTCTCCCAGCTGATGAATTGGTGGTGTCGAGTAAACAAATTTTCCTAATCTTTCTGTTCAAGCGCCATCTAC” to “GATGATTGTTCTCCCAGCTGATGAATTTGGTGTGTCGAGTAAACAAATTTTCCTAATCTTTCTGTTCAAGCGCCATCTAC”, the binding signal rises from 0.948 RPM ratio (pull-down/input) to 1 RPM ratio (pull-down/input).

Going from “GATGATTGTTCTCCCAGCTGATGAATTAGACCTTTCGAGTAAACAAATTTTCCTAATCTTTCTGTTCAAGCGCCATCTAC” to “GATGATTGTTCTCCCAGCTGATGAATTCGACCGATCGAGTAAACAAATTTTCCTAATCTTTCTGTTCAAGCGCCATCTAC”, the binding signal falls from 0.881 RPM ratio (pull-down/input) to 0.823 RPM ratio (pull-down/input).

Going from “GATGATTGTTCTCCCAGCTGATGAATTAGCCGTTTCGAGTAAACAAATTTTCCTAATCTTTCTGTTCAAGCGCCATCTAC” to “GATGATTGTTCTCCCAGCTGATGAATTATATTGTTCGAGTAAACAAATTTTCCTAATCTTTCTGTTCAAGCGCCATCTAC”, the binding signal rises from 0.852 RPM ratio (pull-down/input) to 2.08 RPM ratio (pull-down/input).

Going from “GATGATTGTTCTCCCAGCTGATGAATTTATATTTTCGAGTAAACAAATTTTCCTAATCTTTCTGTTCAAGCGCCATCTAC” to “GATGATTGTTCTCCCAGCTGATGAATTATATTTTTCGAGTAAACAAATTTTCCTAATCTTTCTGTTCAAGCGCCATCTAC”, the binding signal falls from 2.37 RPM ratio (pull-down/input) to 1.61 RPM ratio (pull-down/input).

“GATGATTGTTCTCCCAGCTGATGAATTTTATATTTCGAGTAAACAAATTTTCCTAATCTTTCTGTTCAAGCGCCATCTAC” was tested, and the binding signal was 1.07 RPM ratio (pull-down/input).
